Experimental findings from PubChem BioAssay (Tox21) are described below.

The structures appear in SMILES notation. Several values for one entry are separate records, joined by “and”; a condition that tells them apart may be missing. Identical values can stand only once. Some compounds were tested as several samples or in several runs, with calls that do not always agree. Activity calls are given as the source filed them. Unless noted, the call rests on the fitted dose curve; in most records, active means well fitted curve in the direction sought with a large enough effect in the repeat runs; inconclusive means weak or mixed curves; inactive means no such curve, though single readings can be large; an effect the other way counts as inactive or inconclusive.

Assay [1] in a line: qHTS assay for identifying genotoxic compounds that show differential cytotoxicity against isogenic chicken DT40 cell lines with known DNA damage response pathways - wild type cell line (AID 743012). Further: nearly all actives have a fitted effect of over 60% in size. Further: potency means the concentration at half of the fitted maximal effect. In a few lines:
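Cells (DT40 wild type, 300/well) are treated with DMSO-dissolved compounds after a ~0.5 h pre-incubation and kept 40 h at 37 C/5% CO2. Viability is then measured by CellTiter-Glo luminescence following 30 min at room temperature.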
(In qHTS, concentration-response curves come from the screen itself.)

The nature of assay [2]: qHTS assay for identifying genotoxic compounds that show differential cytotoxicity against isogenic chicken DT40 cell lines with known DNA damage response pathways - Rev3 mutant cell line (AID 743014). Further: nearly all actives have a fitted effect of over 55% in size. Further: potency means the concentration at half of the fitted maximal effect.
Assay [3] is described as follows: qHTS assay for identifying genotoxic compounds that show differential cytotoxicity against isogenic chicken DT40 cell lines with known DNA damage response pathways - Rad54/Ku70 mutant cell line (AID 743015). Further: nearly all actives have a fitted effect of over 60% in size. Further: potency means the concentration at half of the fitted maximal effect.
Assay [4] in a line: qHTS assay to identify small molecule antagonists of the androgen receptor (AR) signaling pathway using the MDA cell line - cell viability counter screen (AID 743041; further: nearly all actives have a fitted effect of over 45% in size; further: potency means the concentration at half of the fitted maximal effect). The procedure, abridged: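 Same-well cytotoxicity was assessed by CellTiter-Fluor in MDA-kb2 AR-luc cells after 16 h of compound treatment under R1881 agonism.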
Assay [5] in a line: qHTS assay to identify small molecule antagonists of the thyroid receptor (TR) signaling pathway - cell viability counter screen (AID 743064). Further: nearly all actives have a fitted effect of over 50% in size. Further: potency means the concentration at half of the fitted maximal effect. In a few lines:
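GH3.TRE-Luc rat pituitary cells dosed after 4 hr plating, co-stimulated with T3 at 1 nM final, incubated 23.5 h at 37 C. Viability measured in the same wells by CellTiter-Fluor fluorescence after 30 min further at 37 C.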

Assay [6] is described as follows: qHTS assay to identify small molecule antagonists of the thyroid receptor (TR) signaling pathway (AID 743065). Further: nearly all actives have a fitted effect of over 55% in size. Further: potency means the concentration at half of the fitted maximal effect. In a few lines:
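GH3.TRE-Luc rat pituitary cells (two TREs driving luciferase) were dosed with compound, then stimulated with 1 nM T3 (final) for 23.5 h at 37 C. ONE-Glo luminescence was the read-out, with CellTiter-Fluor fluorescence as the cytotoxicity counter-screen.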

For assay [7], the system named is thyroid hormone receptor (rat, GH3 cells). The assay can be described thus: qHTS assay to identify small molecule agonists of the thyroid receptor (TR) signaling pathway (AID 743066; calls by dose curve).
Assay [8] in a line: qHTS assay to identify small molecule antagonists of the estrogen receptor alpha (ER-alpha) signaling pathway - cell viability counter screen (AID 743074; calls by dose curve;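 further: HEK293 cells carrying ER-alpha-UAS-bla reporter stimulated with 17beta-estradiol; nearly all actives have a fitted effect of over 45% in size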; further: potency means the concentration at half of the fitted maximal effect).
The target of assay [9] is Estrogen receptor (Homo sapiens) (UniProt P03372). Put plainly: qHTS assay to identify small molecule agonists of the estrogen receptor alpha (ER-alpha) signaling pathway (AID 743075; calls by dose curve;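 further: HEK293 GripTite cells with ER-alpha and UAS-driven beta-lactamase reporter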; further: potency means the concentration at half of the fitted maximal effect). As to conditions: HEK293 ER-alpha-UAS-bla, beta-lactamase FRET ratio, 18 h; activation: at 70.1 µM (top of the series).
Chain of Estrogen receptor (Homo sapiens) (P03372 whole entry, looked up): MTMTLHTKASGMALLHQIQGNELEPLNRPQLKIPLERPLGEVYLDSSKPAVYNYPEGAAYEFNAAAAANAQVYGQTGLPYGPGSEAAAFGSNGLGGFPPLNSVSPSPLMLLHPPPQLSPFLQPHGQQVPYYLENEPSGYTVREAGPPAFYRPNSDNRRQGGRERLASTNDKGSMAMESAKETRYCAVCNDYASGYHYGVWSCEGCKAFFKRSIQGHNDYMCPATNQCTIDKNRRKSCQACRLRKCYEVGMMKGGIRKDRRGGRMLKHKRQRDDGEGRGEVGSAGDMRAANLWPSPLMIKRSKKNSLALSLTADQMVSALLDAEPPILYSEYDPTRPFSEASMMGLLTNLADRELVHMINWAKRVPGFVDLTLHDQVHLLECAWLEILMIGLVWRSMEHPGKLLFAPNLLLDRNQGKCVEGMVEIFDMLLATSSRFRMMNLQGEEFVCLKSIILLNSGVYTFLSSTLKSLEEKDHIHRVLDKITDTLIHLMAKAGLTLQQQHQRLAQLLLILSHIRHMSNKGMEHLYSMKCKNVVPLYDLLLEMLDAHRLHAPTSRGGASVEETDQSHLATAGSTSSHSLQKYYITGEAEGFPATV
Assay [10] in a line: qHTS assay to identify small molecule antagonists of the estrogen receptor alpha (ER-alpha) signaling pathway using the BG1 cell line - cell viability counter screen (AID 743081).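 Further: compound given together with 17beta-estradiol as the ER stimulus; nearly all actives have a fitted effect of over 45% in size.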 Further: potency means the concentration at half of the fitted maximal effect.
Assay [11] in a line: qHTS assay to identify small molecule antagonists of the androgen receptor (AR) signaling pathway - cell viability counter screen (AID 743033; further: nearly all actives have a fitted effect of over 45% in size; further: potency means the concentration at half of the fitted maximal effect).
Assay [12] has as its target Aromatase (Homo sapiens) (UniProt P11511). Put plainly: qHTS assay to identify aromatase inhibitors (AID 743083). Further: nearly all actives have a fitted effect of over 55% in size. Further: potency means the concentration at half of the fitted maximal effect.
For assay [13], the target named is Androgen receptor (Homo sapiens) (UniProt P10275). The assay can be described thus: qHTS assay to identify small molecule agonists of the androgen receptor (AR) signaling pathway (AID 743036; active means well fitted activation curve with a large enough effect in the signal ratio in the repeat runs, with a control signal flat, not every such curve was filed as active; inconclusive means weak or mixed curves, or effect the other way; inactive means no such curve, though single readings can be large or run the other way; the % refers to the signal ratio). The procedure, abridged: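 AR-UAS-bla HEK293 cells, plated 4 h before dosing, were treated with compound for 16 h at 37C. beta-Lactamase reporter read after 2 h with LiveBLAzer B/G FRET substrate at room temperature.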
Chain of Androgen receptor (Homo sapiens) (P10275 whole entry, looked up): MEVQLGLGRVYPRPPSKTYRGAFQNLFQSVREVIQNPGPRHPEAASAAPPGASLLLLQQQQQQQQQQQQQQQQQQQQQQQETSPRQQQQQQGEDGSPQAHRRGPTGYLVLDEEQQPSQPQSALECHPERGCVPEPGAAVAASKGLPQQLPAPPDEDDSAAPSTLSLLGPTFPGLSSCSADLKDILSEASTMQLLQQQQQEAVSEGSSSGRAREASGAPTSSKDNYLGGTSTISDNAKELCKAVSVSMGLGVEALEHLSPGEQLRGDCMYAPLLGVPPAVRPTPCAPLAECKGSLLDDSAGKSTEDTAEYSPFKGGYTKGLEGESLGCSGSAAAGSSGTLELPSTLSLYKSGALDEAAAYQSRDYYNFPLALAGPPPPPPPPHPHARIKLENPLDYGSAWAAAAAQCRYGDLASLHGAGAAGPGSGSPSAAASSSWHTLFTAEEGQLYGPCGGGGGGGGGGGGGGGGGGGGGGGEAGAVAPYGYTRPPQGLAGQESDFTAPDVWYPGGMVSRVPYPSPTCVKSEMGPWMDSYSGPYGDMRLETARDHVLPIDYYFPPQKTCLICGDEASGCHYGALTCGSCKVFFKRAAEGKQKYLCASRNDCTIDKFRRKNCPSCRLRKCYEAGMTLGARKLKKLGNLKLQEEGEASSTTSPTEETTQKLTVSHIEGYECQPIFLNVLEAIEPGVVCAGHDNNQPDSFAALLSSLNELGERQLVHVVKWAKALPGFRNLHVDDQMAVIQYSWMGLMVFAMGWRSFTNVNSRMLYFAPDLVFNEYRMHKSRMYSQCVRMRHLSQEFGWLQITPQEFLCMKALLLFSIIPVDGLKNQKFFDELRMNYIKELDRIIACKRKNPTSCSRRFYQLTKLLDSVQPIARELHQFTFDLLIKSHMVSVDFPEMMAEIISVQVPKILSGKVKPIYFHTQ

Assay [14] shares this target. The assay can be described thus: qHTS assay to identify small molecule agonists of the androgen receptor (AR) signaling pathway using the MDA cell line (AID 743040; further: nearly all actives have a fitted effect of over 20% in size). The procedure, abridged:
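Human breast carcinoma MDA-kb2 reporter cells (MMTV-luc, AR/GR elements) were treated for 16 h at 37C in 0% CO2 following a 5 h settling period. Signal was quantified by ONE-Glo luminescence.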

For assay [15] the target is unchanged. Put plainly: qHTS assay to identify small molecule antagonists of the androgen receptor (AR) signaling pathway using the MDA cell line (AID 743042; further: nearly all actives have a fitted effect of over 55% in size; further: potency means the concentration at half of the fitted maximal effect). The procedure, abridged:
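MDA-kb2 breast carcinoma cells carrying MMTV-luciferase (AR/GR responsive) were co-treated with compounds and the agonist R1881 for 16 h at 37C. Inhibition read as ONE-Glo luminescence; CellTiter-Fluor fluorescence measured in parallel for cytotoxicity.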

Assay [16] is described as follows: qHTS assay to identify small molecule antagonists of the estrogen receptor alpha (ER-alpha) signaling pathway using the BG1 cell line (AID 743080; calls by dose curve;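 further: BG1 cells stimulated with 17beta-estradiol alongside compound; nearly all actives have a fitted effect of over 25% in size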; further: potency means the concentration at half of the fitted maximal effect). In a few lines:
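Endogenous full-length ER-alpha in BG1-Luc-4E2 cells drives a stably integrated 4×ERE luciferase gene; compounds were tested against 17beta-estradiol over 21.5 h, with luminescence and multiplexed viability fluorescence recorded.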

The target of assay [17] is Androgen receptor (Homo sapiens) (UniProt P10275). Put plainly: qHTS assay to identify small molecule antagonists of the androgen receptor (AR) signaling pathway (AID 743035; active means well fitted inhibition curve with a large enough effect in the signal ratio in the repeat runs, not every such curve was filed as active; inconclusive means weak or mixed curves, or effect the other way; inactive means no such curve, though single readings can be large or run the other way; the % refers to the signal ratio). In a few lines:
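Antagonism is scored as loss of R1881-driven beta-lactamase reporter expression in HEK293 cells carrying the reporter under a UAS element, after 16 h co-treatment at 37C and a 2 h room-temperature FRET substrate read.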

In assay [18] the target is Estrogen receptor (Homo sapiens) (UniProt P03372). The assay can be described thus: qHTS assay to identify small molecule antagonists of the estrogen receptor alpha (ER-alpha) signaling pathway (AID 743069; active means well fitted curve in the direction sought with a large enough effect in the signal ratio in the repeat runs, not every such curve was filed as active; inconclusive means weak or mixed curves, or effect the other way; inactive means no such curve, though single readings can be large or run the other way; the % refers to the signal ratio; further: potency means the concentration at half of the fitted maximal effect). The procedure, abridged: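 Reporter cells (ER-alpha-bla, HEK293 background) are conditioned overnight in stripped-serum medium (2% charcoal-stripped FBS). Compound and 17beta-estradiol exposure runs 18 hr at 37C, 5% CO2.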

The target is the same in assay [19]. Put plainly: qHTS assay to identify small molecule agonists of the estrogen receptor alpha (ER-alpha) signaling pathway using the BG1 cell line (AID 743079). Further: nearly all actives have a fitted effect of over 20% in size. Further: potency means the concentration at half of the fitted maximal effect. As to conditions: BG1Luc4E2 cells, ERE-luciferase agonist, 22 h.
On the % scale 0 is the no-effect control and ±100 the full control effect.

Chain of Aromatase (Homo sapiens) (P11511 whole entry, looked up): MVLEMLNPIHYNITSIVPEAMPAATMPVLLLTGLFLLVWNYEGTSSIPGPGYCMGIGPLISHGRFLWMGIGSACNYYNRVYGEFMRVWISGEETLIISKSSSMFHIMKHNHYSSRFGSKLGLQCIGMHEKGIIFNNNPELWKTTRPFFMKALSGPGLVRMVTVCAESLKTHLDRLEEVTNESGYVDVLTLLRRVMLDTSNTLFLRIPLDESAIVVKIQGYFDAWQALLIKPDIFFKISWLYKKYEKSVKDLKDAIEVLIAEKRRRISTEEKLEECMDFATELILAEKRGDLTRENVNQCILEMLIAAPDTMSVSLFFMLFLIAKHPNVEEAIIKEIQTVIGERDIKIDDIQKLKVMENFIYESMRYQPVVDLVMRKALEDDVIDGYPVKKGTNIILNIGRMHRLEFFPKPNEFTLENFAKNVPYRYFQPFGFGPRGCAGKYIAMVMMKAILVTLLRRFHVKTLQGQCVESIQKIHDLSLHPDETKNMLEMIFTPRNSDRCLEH

Regarding `C/C=C1/C(=O)C[C@H]2[C@@H]3CCC4=CC(=O)CC[C@]4(C)[C@H]3CC[C@]12C`, the Potency in [1] is 21.6 µM (active); in assay [2], 13.6 µM (active); in assay [3] it was 19.3 µM (active); in assay [6], 9.66 µM (active). The Potency entry in [4], in [5], in assay [7], in [8], in [9] and in assay [10] was “inactive” each time.

Turning to `CCCCCCCCn1sc(Cl)c(Cl)c1=O`, the Potency in [1] was 0.433 µM (active); in assay [11], 6.16 µM (active); in assay [5], 27.3 µM (active); in [6], 27.3 µM (active); in [12], 4.86 µM (active). Moreover, the Potency entry in assay [4], in [7] and in assay [9] was “inactive” throughout.

On to `O=C(Nc1cccc([N+](=O)[O-])c1)c1cc2ccccc2cc1O`, for which the Potency was 2.17 µM (active) in assay [1]; 2.17 µM (active) in assay [2]; 2.17 µM (active) in assay [3]; 1.38 µM (active) in [11]; 10.9 µM (active) in assay [4]; 6.86 µM (active) in assay [15]. The Potency in assay [5] was 1.72 µM (active); in assay [6], 0.864 µM (active); in assay [8], 49 µM (active); in [16] it was 8.63 µM (active); in assay [12] it was 2.73 µM (active). In addition, the Potency result in [13], in assay [14], in [7] and in [9] was “inactive” in each case.

Consider `ON=C1CCCC1`, for which the Potency entry in [1], in assay [2], in assay [3], in [11], in [17] and in [13] was “inactive” each time. Further, the Potency entry in [14], in assay [4], in assay [15], in assay [5], in [6] and in assay [7] was “inactive” throughout. For the same compound, the Potency entry in assay [18], in assay [8], in assay [9], in assay [16], in [10] and in assay [12] was “inactive” each time. The activation in assay [19] (at 95 µM (top of the series)) was 13.6% (inactive).

Take `CSc1ccc2c(c1)C(N1CCN(C)CC1)Cc1ccccc1S2` (centres undefined): the Potency in assay [2] was 6.68 µM (active); in assay [3], 9.44 µM (active); in assay [5] it was 7.5 µM (active); in assay [6], 8.41 µM (active). In addition, the Potency entry in [4], in assay [9] and in [10] was “inactive” in each case. Further, the activation in assay [19] (at 70.3 µM (top of the series)) is -16.2% (inactive).

In the case of `Oc1ccc(N=Nc2ccccc2)cc1`, the Potency in [2] is 61.9 µM (active); in assay [5], 49.2 µM (active); in [6] it was 61.9 µM (active); in assay [18], 39.4 µM [inconclusive] (active); in [9], 49.6 µM [inconclusive] (active); in assay [19] it was 6.19 µM (active). Further, the Potency entry in assay [14], in [15], in assay [7] and in [12] was “inactive” each time.

Take `CC(C)(C)NC(=O)[C@@H]1C[C@@H]2CCCC[C@@H]2CN1C[C@@H](O)[C@H](Cc1ccccc1)NC(=O)[C@H](CC(N)=O)NC(=O)c1ccc2ccccc2n1`: the Potency in assay [1] was 26.6 µM (active); in assay [3], 16.8 µM (active) and 55.2 µM (active); in [11], 49.6 µM (active); in [5] it was 13.3 µM (active) and 24.7 µM (active); in assay [6], 21.1 µM (active) and 31 µM (active); in assay [10], 23.7 µM (active) and 49.2 µM (active). The Potency in assay [12] is 29.8 µM (active) and 31 µM (active). Moreover, the Potency entry in assay [9] is “inactive”.

For the compound `CSc1ccc(/C=C2/C(C)=C(CC(=O)O)c3cc(F)ccc32)cc1`, the Potency entry in assay [1], in [2], in [3], in assay [17], in assay [14] and in assay [4] was “inactive” each time. Moreover, the Potency entry in assay [15], in assay [7], in assay [9], in [16], in assay [10] and in [12] was “inactive” each time. The activation in assay [19] (at 70.3 µM (top of the series)) was -0.897% (inactive).

On to `Cc1ccc(O)c(C(C)(C)C)c1`, for which the Potency is 27.3 µM (active) and inactive in assay [1]; 13.7 µM (active) in assay [2]; 15.3 µM (active) in assay [3]; 17.2 µM (active) and inactive in [5]; 61 µM (active) and inactive in assay [10]; 15.3 µM (active) and inactive in [12]. Further, the Potency result in assay [7] is “inactive”.

Take `[Cl][Au]([Cl])[Cl]`: the Potency is 13.7 µM (active) in [1]; 13.7 µM (active) in [3]; 21.9 µM (active) in assay [11]; 48.6 µM (active) in assay [4]; 3.86 µM (active) in assay [5]; 24.3 µM (active) in assay [12].

For the compound `CCCCc1oc2ccc(NS(C)(=O)=O)cc2c1C(=O)c1ccc(OCCCN(CCCC)CCCC)cc1`, the Potency in assay [1] was 9.44 µM (active); in [2], 13.3 µM (active); in assay [3] it was 18.8 µM (active); in assay [11], 21.3 µM (active); in assay [5], 10.6 µM (active); in assay [6], 11.9 µM (active). In addition, the Potency in [12] was 29.8 µM (active).

`OCc1c[nH]c2ccccc12`: the Potency is 30.6 µM (active) in assay [1]; 51.4 µM (active) in assay [2]; 62.9 µM (active) in assay [5]; 54.5 µM (active) in assay [6]; 4.36 µM [fluorescent] (active) in assay [9]; 33.4 µM (active) in [12]. For the same compound, the Potency result in assay [14] and in assay [7] was “inactive” in each case.
